Assay [1] can be described thus: Nuclear factor erythroid 2-related factor 2/antioxidant responsive element (Nrf2/ARE) small molecule agonists: qHTS cell viability counter screen in human keratinocytes (AID 1919968; active = well fitted curve in the direction sought with a large enough effect in the repeat runs; an effect the other way counts as inactive or inconclusive; also: nearly all actives have a fitted effect of over 55% in size; also: potency is read from the fitted curve at half-maximal effect). Put shortly: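 KeratinoSens HaCaT cells, 1,500/well, preincubated 5 h, then exposed to compounds in DMSO for 23 h at 37 C/5% CO2. Viability read as CellTiter-Fluor fluorescence after 1 h, in the same wells as the ARE-luciferase read.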

Assay [2] in a line: Nuclear factor erythroid 2-related factor 2/antioxidant responsive element (Nrf2/ARE) small molecule agonists: luciferase reporter gene qHTS assay in human keratinocytes (AID 1919969; also: nearly all actives have a fitted effect of over 35% in size; also: potency is read from the fitted curve at half-maximal effect). (A reporter such as luciferase makes a cellular process visible.)
Assay [3] addresses Gonadotropin-releasing hormone receptor (Homo sapiens) (UniProt P30968). The assay is described as follows: Human gonadotropin-releasing hormone receptor (GnRHR) small molecule agonists, calcium flux assay in GnRHR-HEK293 cells (AID 1920063). Also: nearly all actives have a fitted effect of over 35% in size. Put shortly: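 HEK293 cells stably expressing human GnRHR were dye-loaded for 1 h at 37 C. Compound was added in agonist mode and fluorescence (Ex/Em 480/540) recorded kinetically for 3 min. Fifteen concentrations, triplicates.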
In general terms: Calcium assays in cells follow changes in intracellular calcium, usually with a dye or a luminescent sensor.

Assay [4] has as its target KiSS-1 receptor (Homo sapiens) (UniProt Q969F8). The assay is described as follows: Human kisspeptin (KISS1R) small molecule agonists, calcium flux assay in KISS1R-HEK293 cells (AID 1920064; active = well fitted curve in the direction sought with a large enough effect in the repeat runs; an effect the other way counts as inactive or inconclusive). In outline: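 HEK293 cells stably expressing human KISS1R were loaded with calcium dye for 1 h at 37 C, then given compound; fluorescence (Ex/Em 480/540) was read kinetically for 3 min. Fifteen concentrations, triplicate.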

A short description of assay [5]: G protein-coupled receptor (GPCR) small molecule agonists, calcium flux assay: HEK293 wild type cell line counter screen (AID 1920065). In outline: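 Wild-type HEK293 cells plated 18 h, loaded with calcium dye 1 h at 37 C, then compounds added in agonist mode (ATP as positive control). Kinetic fluorescence Ex/Em 480/540 recorded 3 min at 1 sec intervals; 15 concentrations, triplicate.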

Assay [6] is described as follows: p53 small molecule agonists, cell-based qHTS assay with human liver microsomes (AID 1963577). In outline: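 p53RE-bla reporter cells were pre-incubated 5 h at 37 C, then treated with compounds plus human liver microsomes (0.5 mg/mL final) and NADPH (0.5 mg/mL final) for 16 h at 37 C. Beta-lactamase activity was read by LiveBLAzer fluorescence after 2 h at room temperature.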

Assay [7] in a line: p53 small molecule agonists, cell-based qHTS assay with rat liver microsomes (AID 1963578). In outline:
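p53RE-bla cells were exposed to compounds together with rat liver microsomes (0.5 mg/mL final) and NADPH (0.5 mg/mL final) for 16 h at 37 C, then read by LiveBLAzer beta-lactamase fluorescence after 2 h at room temperature.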
On the technique in general: qHTS replaces the single test concentration by a dilution series.

Assay [8] can be described thus: p53 small molecule agonists, cell-based qHTS assay with rat liver microsomes: qHTS cell viability counter screen (AID 1963580). Also: nearly all actives have a fitted effect of over 45% in size. In outline: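 Viability is assessed in parallel with the p53 reporter read: HCT-116 p53RE-bla cells receive compounds plus rat microsomes and NADPH (0.5 mg/mL final apiece), incubate 16 h at 37 C, and then CellTiter-Glo luminescence is recorded.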

A short description of assay [9]: p53 small molecule agonists, cell-based qHTS assay (AID 1963582; active = well fitted activation curve with a large enough effect in the signal ratio in the repeat runs, not every such curve was filed as active; the % refers to the signal ratio). Put shortly: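 p53RE-bla reporter cells, compounds added in DMSO after 5 h plating, incubated 16 h at 37 C. Beta-lactamase read via 2 h room-temperature LiveBLAzer B/G FRET substrate, fluorescence intensity.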
The nature of assay [10]: cAMP Responsive Elements (CRE) small molecule agonists, cell-based qHTS assay (AID 1963590). Put shortly: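 CRE-bla HEK 293T cells, 2,000/well in DMEM with 10% dialyzed FBS and 25 mM HEPES, pre-incubated 18 h at 37 C, then exposed to compound 3 h at 37 C. Beta-lactamase reporter read with LiveBLAzer B/G FRET substrate after 2 h at room temperature.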
For assay [11], the target named is Beta-2 adrenergic receptor (Homo sapiens) (UniProt P07550). Put plainly: Adrenergic beta2 receptor (ADRB2) small molecule antagonists, cell-based qHTS assay (AID 1963592). Also: series mostly up to about 92 µM; nearly all actives have a fitted effect of over 50% in size. In outline: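 Cells (CHO, stable ADRB2 overexpression) incubated 18-20hr at 37C; compounds added from DMSO; agonist mix (1nM isoproterenol, 100uM IBMX, 25uM Ro-20-1724) added; 0.5hr RT; d2-cAMP and anti-cAMP-cryptate added; 1hr RT; 665/615 nm read.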
Beta-2 adrenergic receptor (Homo sapiens), sequence (P07550 whole entry, looked up): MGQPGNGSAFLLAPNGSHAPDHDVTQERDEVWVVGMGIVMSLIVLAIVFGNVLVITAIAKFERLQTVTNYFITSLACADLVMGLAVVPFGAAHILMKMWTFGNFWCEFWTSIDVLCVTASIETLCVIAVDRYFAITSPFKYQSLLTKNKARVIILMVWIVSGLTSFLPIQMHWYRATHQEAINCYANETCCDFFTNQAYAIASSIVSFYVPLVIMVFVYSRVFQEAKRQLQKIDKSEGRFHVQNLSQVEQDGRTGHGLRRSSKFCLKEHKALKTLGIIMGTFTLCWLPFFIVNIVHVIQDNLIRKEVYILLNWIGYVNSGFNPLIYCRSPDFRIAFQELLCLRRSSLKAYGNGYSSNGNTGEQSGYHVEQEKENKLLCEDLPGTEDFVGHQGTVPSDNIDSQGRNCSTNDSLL

For assay [12], the target named is D(2) dopamine receptor (Homo sapiens) (UniProt P14416). Put plainly: Dopamine D2 receptor (DRD2) small molecule agonists, cell-based qHTS assay (AID 1963594). Also: nearly all actives have a fitted effect of over 35% in size. In outline: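 HEK293 cells stably expressing human DRD2, pre-treated with PDE inhibitor Ro20-1724 (0.1 mM final) and compound 10 min at room temperature, then stimulated with NKH477 (200nM […]) for 30 min. cAMP read by HTRF (665/620 nm).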
D(2) dopamine receptor (Homo sapiens), sequence (P14416 whole entry, looked up): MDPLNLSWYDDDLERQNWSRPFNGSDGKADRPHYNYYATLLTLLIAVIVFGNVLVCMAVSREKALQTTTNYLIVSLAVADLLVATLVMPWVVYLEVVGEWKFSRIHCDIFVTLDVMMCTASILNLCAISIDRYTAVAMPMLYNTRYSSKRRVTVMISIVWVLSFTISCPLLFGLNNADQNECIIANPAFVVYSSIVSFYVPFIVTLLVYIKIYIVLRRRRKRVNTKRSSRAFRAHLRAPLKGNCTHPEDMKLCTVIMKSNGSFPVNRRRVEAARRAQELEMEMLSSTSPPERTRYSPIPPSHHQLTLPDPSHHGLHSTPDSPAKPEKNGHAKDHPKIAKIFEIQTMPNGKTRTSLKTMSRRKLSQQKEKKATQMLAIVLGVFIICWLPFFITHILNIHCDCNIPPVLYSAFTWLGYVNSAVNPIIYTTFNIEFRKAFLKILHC

Assay [13] shares this target. Put plainly: Dopamine D2 receptor (DRD2) small molecule antagonists, cell-based qHTS assay (AID 1963595; active = well fitted inhibition curve with a large enough effect in the signal ratio in the repeat runs, with a control signal flat; the % refers to the signal ratio; also: potency is read from the fitted curve at half-maximal effect). Put shortly: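 HTRF cAMP read-out at 665 and 620 nm emission (340 nm excitation). Antagonist mode: compounds were tested against 12 nM quinpirole in DRD2-HEK293 cells, with 200 nM NKH477 raising cAMP and 0.1 mM Ro20-1724 blocking its breakdown.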
Assay [14] has as its target 5-hydroxytryptamine receptor 2A (Homo sapiens) (UniProt P28223). The assay is described as follows: 5-hydroxytryptamine receptor 2A (HTR2A) small molecule antagonists, cell-based qHTS assay (AID 1963586). Also: nearly all actives have a fitted effect of over 45% in size. In outline:
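Antagonist-mode intracellular calcium assay: DOI (4 nM) added after 5 min compound pre-incubation at room temperature to dye-loaded HTR2A-CHO cells. Fluorescence followed for 3 min, sampled every second.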

Assay [15] shares this target. Put plainly: 5-hydroxytryptamine receptor 2A (HTR2A) small molecule agonists, cell-based qHTS assay (AID 1963587). Also: nearly all actives have a fitted effect of over 30% in size. In outline: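 CHO cells stably expressing human HTR2A, plated 18 h, loaded with calcium dye 1 h at 37 C. Agonist mode: compounds added and intracellular calcium fluorescence recorded kinetically for 2 min at 1 sec intervals.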
The target in assay [16] is Muscarinic acetylcholine receptor M1 (Homo sapiens) (UniProt P11229). The assay is described as follows: Cholinergic receptor muscarinic 1 (CHRM1) small molecule antagonists, cell-based qHTS assay (AID 1963588). Also: nearly all actives have a fitted effect of over 40% in size. In outline: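 CHRM1-CHO calcium-flux assay, antagonist mode. Cells were seeded 18 h, dye-loaded 1 h at 37 C and given compound for 5 min at RT, then acetylcholine was added at 50nM. FDSS fluorescence was read 3 min; 15 concentrations, three runs.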
Muscarinic acetylcholine receptor M1 (Homo sapiens), sequence (P11229 whole entry, looked up): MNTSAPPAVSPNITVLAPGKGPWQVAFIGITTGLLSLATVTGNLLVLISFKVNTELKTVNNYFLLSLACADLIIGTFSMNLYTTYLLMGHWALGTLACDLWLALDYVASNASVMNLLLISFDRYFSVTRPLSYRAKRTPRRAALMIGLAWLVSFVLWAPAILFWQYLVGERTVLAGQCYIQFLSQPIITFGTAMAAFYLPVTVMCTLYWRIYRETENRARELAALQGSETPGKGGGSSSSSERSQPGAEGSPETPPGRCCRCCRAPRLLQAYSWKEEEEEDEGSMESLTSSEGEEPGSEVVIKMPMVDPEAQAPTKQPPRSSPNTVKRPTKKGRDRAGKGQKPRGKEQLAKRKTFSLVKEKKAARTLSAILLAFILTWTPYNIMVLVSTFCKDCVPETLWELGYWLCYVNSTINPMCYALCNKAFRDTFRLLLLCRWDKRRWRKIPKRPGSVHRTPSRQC

For assay [17] the target is unchanged. Put plainly: Cholinergic receptor muscarinic 1 (CHRM1) small molecule agonists, cell-based qHTS assay (AID 1963589). Also: nearly all actives have a fitted effect of over 35% in size. In outline:
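CHO cells stably expressing human CHRM1 were loaded with calcium dye for 1 h at 37 C, then compound was added in agonist mode. Intracellular calcium fluorescence was followed kinetically at 1 s intervals. Fifteen concentrations were tested in three independent runs.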

Assay [18] in a line: cAMP Responsive Elements (CRE) small molecule antagonists, cell-based qHTS assay (AID 1963591; active = well fitted inhibition curve with a large enough effect in the signal ratio in the repeat runs, not every such curve was filed as active; the % refers to the signal ratio). In outline: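 CRE-bla HEK293T cells plated 18 h, then given compound plus NKH477 at 0.25 uM final for 3 h at 37C. Beta-lactamase reporter read with LiveBLAzer B/G FRET substrate after 2 h at room temperature.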
Assay [19] has as its target Beta-2 adrenergic receptor (Homo sapiens) (UniProt P07550). The assay is described as follows: Adrenergic beta2 receptor (ADRB2) small molecule agonists, cell-based qHTS assay (AID 1963593). Also: potency is read from the fitted curve at half-maximal effect.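 As to activation: CHO cells stably overexpressing human ADRB2.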 Put shortly:
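CHO cells stably over-expressing ADRB2 were plated overnight at 37C, then dosed with compounds plus a stimulation mix containing 100uM IBMX and 25uM Ro-20-1724 for 0.5hr at room temperature. cAMP was measured by HTRF competition, 1hr.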

Assay [20] in a line: p53 small molecule agonists, cell-based qHTS assay: qHTS cell viability counter screen (AID 1963581). Also: nearly all actives have a fitted effect of over 45% in size. In outline: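 p53RE-bla HCT-116 cells, compounds added 5 h after plating and incubated 16 h at 37 C. Cytotoxicity measured in the same wells as intracellular ATP by CellTiter-Glo luminescence after 30 min at room temperature.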

The results in this text go back to PubChem BioAssay (Tox21).

SMILES strings stand for the structures. Unmarked numbers belong to inactive results. Results filed as inconclusive are left out. Activity calls are given as the source filed them. Unless noted, calls follow the shape of the full dose curve.
% is scaled to controls: 0 for no effect and ±100 for the full control effect.

KiSS-1 receptor (Homo sapiens), sequence (Q969F8 whole entry, looked up): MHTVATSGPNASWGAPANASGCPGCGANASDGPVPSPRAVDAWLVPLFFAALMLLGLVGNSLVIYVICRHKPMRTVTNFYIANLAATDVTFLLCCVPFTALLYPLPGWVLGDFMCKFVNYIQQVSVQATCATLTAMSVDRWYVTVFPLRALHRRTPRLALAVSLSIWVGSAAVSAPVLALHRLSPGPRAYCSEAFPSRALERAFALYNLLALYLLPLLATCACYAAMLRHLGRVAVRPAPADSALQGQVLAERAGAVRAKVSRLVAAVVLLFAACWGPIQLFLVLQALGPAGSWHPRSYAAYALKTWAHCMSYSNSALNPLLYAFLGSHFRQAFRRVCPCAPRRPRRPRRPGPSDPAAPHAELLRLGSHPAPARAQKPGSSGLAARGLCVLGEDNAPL
5-hydroxytryptamine receptor 2A (Homo sapiens), sequence (P28223 whole entry, looked up): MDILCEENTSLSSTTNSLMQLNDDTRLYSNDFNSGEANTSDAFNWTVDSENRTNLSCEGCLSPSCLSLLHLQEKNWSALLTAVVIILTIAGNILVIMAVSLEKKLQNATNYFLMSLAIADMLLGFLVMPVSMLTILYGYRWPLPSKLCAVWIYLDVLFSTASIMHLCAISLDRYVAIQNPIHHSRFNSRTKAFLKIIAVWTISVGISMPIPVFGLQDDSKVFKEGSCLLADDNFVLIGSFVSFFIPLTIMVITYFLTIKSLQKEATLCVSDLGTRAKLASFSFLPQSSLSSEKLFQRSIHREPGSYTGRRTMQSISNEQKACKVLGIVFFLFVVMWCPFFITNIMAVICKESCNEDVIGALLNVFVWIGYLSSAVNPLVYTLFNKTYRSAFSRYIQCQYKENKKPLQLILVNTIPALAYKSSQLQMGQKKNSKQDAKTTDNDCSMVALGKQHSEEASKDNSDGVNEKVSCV
Gonadotropin-releasing hormone receptor (Homo sapiens), sequence (P30968 whole entry, looked up): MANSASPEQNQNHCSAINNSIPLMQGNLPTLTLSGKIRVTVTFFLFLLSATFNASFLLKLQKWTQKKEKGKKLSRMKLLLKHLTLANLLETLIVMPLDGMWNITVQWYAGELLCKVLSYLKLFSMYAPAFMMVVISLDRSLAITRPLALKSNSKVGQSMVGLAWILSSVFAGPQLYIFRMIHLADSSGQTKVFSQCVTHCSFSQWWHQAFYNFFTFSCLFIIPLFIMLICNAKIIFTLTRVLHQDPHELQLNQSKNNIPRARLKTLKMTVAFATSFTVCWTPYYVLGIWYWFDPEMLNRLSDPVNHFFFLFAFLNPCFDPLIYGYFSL

In the case of `NC(=O)CC[C@@H]1NC(=O)[C@H](Cc2ccccc2)NC(=O)[C@H](Cc2ccc(O)cc2)NC(=O)CCSSC[C@@H](C(=O)N2CCC[C@H]2C(=O)N[C@@H](CCCN=C(N)N)C(=O)NCC(N)=O)NC(=O)[C@H](CC(N)=O)NC1=O`, the Potency result in assay [1], in assay [2], in [3], in assay [6], in assay [7] and in assay [8] was “inactive” throughout. Also, the Potency entry in assay [9], in assay [10], in assay [11], in assay [12] and in assay [13] was “inactive” in each case. Further, the outcome in assay [4] and in assay [5] was inactive.
On to `O=C1OC(=O)C2C3C=CC(C3)C12` (configuration not stated), for which the Potency entry in assay [1], in [2], in [3], in assay [6], in assay [7] and in assay [8] was “inactive” throughout. Besides, the Potency entry in [9], in assay [14], in [15], in assay [16], in [17] and in [10] was “inactive” in each case. The Potency result in assay [18], in [11], in [19] and in assay [13] was “inactive” in each case. In addition, the result in assay [4] and in assay [5] was inactive.
On to `[Cu+]`, for which the Potency result in assay [1], in assay [3], in [6], in assay [7], in assay [20] and in assay [9] was “inactive” in each case. The Potency entry in assay [14], in assay [15], in assay [16], in assay [17], in assay [10] and in [18] was “inactive” throughout. The Potency result in [11] and in assay [13] was “inactive” each time. The Potency in assay [2] was 54.5 µM (active). Also, the result in assay [4] and in assay [5] was inactive.
Turning to `CC(C)(O)C(=O)c1ccccc1`, the Potency result in assay [1], in assay [2], in [3], in assay [6], in assay [8] and in assay [20] was “inactive” each time. In addition, the Potency entry in [9], in [14], in assay [15], in [16], in assay [17] and in assay [10] was “inactive” in each case. Further, the Potency entry in assay [18], in assay [11], in assay [12] and in assay [13] was “inactive” throughout. For the same molecule, the result in [4] and in assay [5] was inactive.
As for `C[n+]1cc2c3c(ccc2c2ccc4cc5c(cc4c21)OCO5)OCO3`, the Potency in assay [1] is 1.64 µM (active); in [2], 1.46 µM (active); in [19], 9.2 µM (active); in [13], 13 µM (active). In addition, the activity change in assay [3] is 3.58% [at 11.8 µM, active compounds read high]. The activation is 0.698% [at 15.8 µM] in assay [4]; 3.71% [at 11.8 µM] in [5]; -8.2% [at 13.5 µM] in assay [6]; -6.71% [at 13.6 µM] in assay [7]; -0.417% [at 13.5 µM] in assay [9]; 10.7% [at 15.9 µM] in [15]. Besides, the activation in assay [17] was 0.0411% [at 15.8 µM]. Also, the activity change, negative = cytotoxicity in assay [20] is -21.2% [at 13.5 µM]. In addition, the activity, negative = inhibition was 8.48% [at 12.7 µM] in assay [14] and -0.831% [at 12.6 µM] in assay [16].
For the molecule `CCn1cc(C(=O)O)c(=O)c2cc(F)c(N3CCN(C)CC3)cc21`, the results for the activity change, negative = cytotoxicity in assay [1] and in assay [20] were 14.8% [at 19 µM] and -4.59% [at 13.5 µM], respectively. Besides, the activity, positive = activation in [2] was -5.55% [at 19 µM]. The activity change in assay [3] is -1.03% [at 11.8 µM, active compounds read high]. The activation was -0.924% [at 15.8 µM] in assay [4]; -0.469% [at 11.8 µM] in [5]; 0.192% [at 13.5 µM] in assay [6]; -1.11% [at 13.6 µM] in assay [7]; -0.0544% [at 13.5 µM] in assay [9]; -2.07% [at 19 µM] in assay [10]. The activity change, negative = inhibition in assay [18] was -14.3% [at 18.9 µM]; in [11], 0.624% [at 19 µM]. In addition, the Potency result in assay [19] is “inactive”.
As for `CCCCCCCCCCCCCC(=O)OCC(O)CO` (configuration not stated), the Potency entry in [1], in assay [2], in assay [3], in [6], in [7] and in assay [20] was “inactive” in each case. The Potency entry in assay [9], in assay [14], in [15], in assay [16], in [17] and in assay [10] was “inactive” in each case. Also, the Potency result in assay [18], in assay [11], in assay [12] and in assay [13] was “inactive” throughout. The outcome in assay [4] and in assay [5] was inactive.
